# Gli-Sufu block: antagonists of Gli-Sufu signaling | Sufu-KO-LIGHT fibroblasts, Gli luciferase reporter luminescence | inhibition, % at 5 µM | 340,000 tested, 0.74% active | AID 588413;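 active = inhibition above about 55%, limit read from the data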;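 also: 0% = DMSO-treated cells and 100% = wells with medium but no cells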
# Jurkat NFkB inh: inhibitors of the PMA/ionomycin-induced NF-kB reporter in Jurkat cells. 330,000 tested, 0.53% active. inhibition, % at 4 µM. PMA/ionomycin-induced NF-kB luciferase reporter, luminescence; in the data active = inhibition above about 50%
# Mdm2-MdmX inh: disrupts the human Mdm2-MdmX interaction | 330,000 tested, 3% active | AID 485346 | inhibition, % at 8 µM | SaOS-2 split-luciferase Mdm2/MdmX complementation, luminescence | O15151+Q00987;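 active = inhibition of at least 50% at 8 µM in the primary screen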
# Target sequence (O15151 whole entry, looked up): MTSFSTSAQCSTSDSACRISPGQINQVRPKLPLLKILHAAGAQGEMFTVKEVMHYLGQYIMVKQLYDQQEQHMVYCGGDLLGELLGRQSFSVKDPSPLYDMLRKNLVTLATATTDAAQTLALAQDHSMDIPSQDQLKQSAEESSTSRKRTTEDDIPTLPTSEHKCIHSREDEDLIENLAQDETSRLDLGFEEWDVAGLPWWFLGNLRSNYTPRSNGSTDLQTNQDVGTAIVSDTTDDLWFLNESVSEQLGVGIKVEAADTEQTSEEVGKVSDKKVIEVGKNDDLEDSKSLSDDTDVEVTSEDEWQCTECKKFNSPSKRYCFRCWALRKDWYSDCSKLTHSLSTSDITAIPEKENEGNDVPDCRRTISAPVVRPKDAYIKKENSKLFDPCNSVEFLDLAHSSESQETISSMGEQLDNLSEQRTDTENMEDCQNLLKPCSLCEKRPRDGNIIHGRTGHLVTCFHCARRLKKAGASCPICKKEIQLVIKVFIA
# Target sequence (Q00987 whole entry, looked up): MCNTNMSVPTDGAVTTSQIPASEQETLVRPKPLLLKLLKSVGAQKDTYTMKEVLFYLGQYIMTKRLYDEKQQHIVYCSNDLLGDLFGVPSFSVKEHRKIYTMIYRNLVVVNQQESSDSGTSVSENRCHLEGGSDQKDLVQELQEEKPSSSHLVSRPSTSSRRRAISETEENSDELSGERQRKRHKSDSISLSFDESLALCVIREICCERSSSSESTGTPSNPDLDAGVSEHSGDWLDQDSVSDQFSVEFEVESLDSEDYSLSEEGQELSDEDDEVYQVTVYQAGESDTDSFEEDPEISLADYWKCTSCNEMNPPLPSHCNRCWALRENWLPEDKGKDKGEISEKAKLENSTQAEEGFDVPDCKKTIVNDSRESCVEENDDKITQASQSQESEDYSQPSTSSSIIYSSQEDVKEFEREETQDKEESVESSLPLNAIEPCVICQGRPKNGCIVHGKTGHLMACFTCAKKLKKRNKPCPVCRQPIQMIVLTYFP
# 697 NFkB inh: inhibitors of the PMA/ionomycin-induced NF-kB reporter in 697 B cells. 697 B-cell NF-kB luciferase reporter, 16 h. inhibition, % at 4 µM. 330,000 tested, 0.33% active. AID 435022; in the data active = inhibition above about 35%
# Beta cell apopt: beta cell apoptosis inhibition; INS-1E cytokine-induced death, ATP luminescence, 48 h; percent of positive-control rescue, neutral wells zero; protection from apoptosis, % (test concentration not listed); 300,000 tested, 0.8% active; AID 435005;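 active = Every replicate reaches about 75%, or at least half do and their mean reaches it too, limit read from the data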;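 also: 0% = cytokine-treated negative control wells and 100% = positive control rescue; higher means more ATP so stronger rescue from cytokine killing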
# Mdm2 MdmX conf: human Mdm2/MdmX binding inhibition, confirmed; AID 489028; shares compounds with Mdm2-MdmX inh; 10,000 tested, 55% active; luminescent assay; inhibition, % at 8 µM; in the data active = inhibition above about 40%
# FLuc counter: inhibits full-length luciferase, flagging false Mdm2/MdmX hits. shares compounds with Mdm2-MdmX inh. SaOS-2 full-length luciferase counterscreen, luminescence. inhibition, % at 8 µM. 6,200 tested, 77% active. AID 504607;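 active = mean inhibition at 8 µM reaching about 37%, which flags the compound as non-specific, limit read from the data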;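 also: p53-null SaOS-2 cells with luciferase driven by a doxycycline-inducible promoter; compound on cells about two nights before reading with doxycycline added after day one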
# An asterisk follows results filed as active; . = not tested or not shown. In the library only some 4% were active in any assay of this set; here they are far more common.
SMILES,Gli-Sufu block,Jurkat NFkB inh,Mdm2-MdmX inh,697 NFkB inh,Beta cell apopt,Mdm2 MdmX conf,others
CC(C)(C)n1nnnc1C(c1cccs1)N(Cc1ccc(Cl)cc1)CC1CCCO1 (centres undefined),-7.9,-0.1,56.3*,-19.4,6.7,57.1*,FLuc counter=70.3*
CCc1ccccc1NC(=O)C1=CC(c2cccs2)=NS(=O)(=O)N1C,-8.1,5.6,-9.6,-16.4,3.8,.,
CC1(C)Cc2c(c(N3CCOCC3)nc3sc(C(=O)Nc4ccc(Cl)cc4)c(N)c23)CO1,3.2,-21.3,5.0,-8.5,0.9,.,
COc1cc2c(cc1OC)C1C(C(=O)Nc3ccccc3N3CCN(C)CC3)c3ccccc3C(=O)N1CC2 (centres undefined),7.0,14.1,-9.8,7.5,-1.9,.,
CCc1cc(=O)n2[nH]c(-c3ccccc3)c(-c3ccccc3)c2n1,3.5,-8.0,57.9*,-17.0,6.1,45.3*,FLuc counter=51.6*
COc1ccc(C[C@H]2CN3C(=NC[C@@H]3C(C)C)N2CCNC(=O)c2ccc(C)c(Br)c2)cc1,29.7,25.7,63.5*,-6.2,27.1,32.1,
O=[N+]([O-])c1ccc(/C=C2\CCC(C3=CCCC3)=C2N2CCOCC2)cc1,-0.3,-11.7,-7.6,-7.9,4.4,.,
CC(=O)n1cc([C@@H]2C=C(C(=O)NCc3ccccc3)O[C@H](OCc3ccc(CO)cc3)C2)c2ccccc21,-7.1,13.6,9.3,-21.4,5.8,.,
COc1cc(C2C(C#N)=C(N)Oc3cc(O)ccc32)cc2c1OCO2 (centres undefined),6.8,15.0,57.4*,9.0,-2.1,55.8*,FLuc counter=59.3*
CCCOc1ccc(N2C(=O)CC(SC(=N)N3N=C(c4ccccc4)CC3c3ccccc3)C2=O)cc1 (centres undefined),3.3,5.5,60.3*,-27.4,28.9,39.6,FLuc counter=76.7*
COc1ccc2cc3c(N)nn(C(=O)c4cccc([N+](=O)[O-])c4)c3nc2c1,-36.2,27.4,88.4*,-8.7,-19.3,66.9*,FLuc counter=32.1
CCCNC(=O)N1CCN(C(c2ccccc2)c2ccccc2)CC1,6.9,-22.3,24.4,-10.2,-0.1,.,
CCn1c(=O)cc(SCC(=O)NCc2ccc(C)cc2)c2ccccc21,-15.7,26.3,32.1,12.2,3.2,.,
Cc1cc(C)nc(N/N=C/c2ccccc2OCc2ccc(Br)cc2)n1,7.8,-22.8,-28.8,-16.4,-5.9,.,
CCOC(=O)[C@@H]1[C@H]2COc3cc(OC)ccc3[C@H]2N2C(=O)N(c3ccc(C)cc3)C(=O)[C@@]12C,-5.7,10.0,-27.0,3.3,5.6,.,
CCC(C)[C@H](NC(=O)N1CCn2c1nc1ccccc12)C(=O)NCc1ccccc1 (some centres undefined),2.5,9.7,2.2,-15.4,-3.2,.,
Cc1ccc2c(c1)C(=O)C(=O)N2CC1COc2ccccc2O1 (centres undefined),.,-17.3,35.2,-3.5,1.3,.,
COc1ccc(-c2nc(N)n(C(=O)Cc3ccccc3)n2)cc1,-6.8,-10.0,-12.6,1.8,-24.4,.,
COc1ccc(OC)c(NC(=O)CSc2nc(N3CCOCC3)nc(N3CCOCC3)n2)c1,-0.3,-6.2,16.8,14.0,-5.3,.,
CC(C)NC(=O)C1CCN(c2ccc(S(=O)(=O)N3CCOCC3)cc2Cl)CC1,25.0,-9.2,-11.8,-19.8,4.0,.,
O=C(COC(=O)c1c2c(nc3ccccc13)/C(=C/c1cccc([N+](=O)[O-])c1)CCC2)NC1CCS(=O)(=O)C1 (centres undefined),10.5,-9.3,70.9*,-42.7,11.3,30.6,
Oc1nc(Nc2ccc(Cl)cc2Cl)sc1/C=C1\C=Nc2ccccc21,-15.4,-0.1,86.0*,-2.6,.,34.1,
Nc1[nH]n2c(=O)c3c(nc2c1N=Nc1ccc(Cl)cc1)CCCC3,0.4,-2.3,52.8*,18.4,-0.6,26.1,
O=C1CCCC2=C1C1c3ccccc3C(=O)N1c1ccc(C(=O)c3ccccc3)cc1N2 (centres undefined),-2.4,38.7,55.7*,23.0,2.2,42.2*,FLuc counter=67.0*
COC(=O)C1=C(C)N(CCc2ccccc2)C(=O)C1(NS(=O)(=O)c1ccc(NC(C)=O)cc1)C(F)(F)F (centres undefined),2.4,0.5,65.1*,7.9,-0.9,32.3,FLuc counter=59.3*
SMILES,Gli-Sufu block,Jurkat NFkB inh,Mdm2-MdmX inh,697 NFkB inh,Beta cell apopt,Mdm2 MdmX conf,others
O=S(=O)(c1ccc(Br)cc1)N1CCN(c2cc(-c3ccccc3)nc3ncnn23)CC1,9.9,-4.7,20.9,3.8,11.4,.,
CCN1C(=O)C(CC(=O)Nc2ccc(Br)cc2)N(CCCc2ccccc2)C1=S (centres undefined),4.6,6.3,84.0*,1.8,27.2,7.3,
CCNc1nc(NC(C)(C)C)nc(N2CCCCC2)n1,4.1,31.8,51.2*,-70.9,41.4,19.2,
O=C(OCC(=O)c1ccc(Cl)s1)c1cnccn1,0.9,-5.8,15.3,8.6,-5.9,.,
CCOC(=O)C(C)(C)NS(=O)(=O)c1ccc(Cl)c([N+](=O)[O-])c1,2.3,10.0,-26.6,10.9,-2.4,.,
COc1ccc(C2=Nn3c(nnc3-c3ccccc3F)SC2)cc1OCC1CC1,14.8,18.1,83.6*,-33.1,17.9,61.5*,FLuc counter=37.0*
CC12CCC(C)(c3nc4ccccc4nc31)C2(C)C,8.3,-1.3,34.2,1.7,-3.2,.,
CCOC(=O)N1CCN(C(=O)c2ccc(OC)c(S(=O)(=O)N3CCOCC3)c2)CC1,-5.9,-5.5,-10.9,11.1,-1.1,.,
Cc1nnc2c3ccccc3c(-c3cccs3)nn12,7.8,-6.3,54.1*,27.0,-6.7,35.3,FLuc counter=53.4*
Cc1nc2sccn2c(=O)c1S(=O)(=O)Nc1ccc(N2CCOCC2)c(Cl)c1,9.9,-1.3,26.8,-39.1,9.0,.,
COCCNC(=O)C(c1ccncc1)N(C(=O)c1sc(C)nc1C)c1cccc(C)c1 (centres undefined),-2.5,-9.3,11.0,-4.6,3.7,.,
Cc1ccc2nc3c(c(Nc4ccc5c(c4)OCCO5)c2c1)CCC3,48.5,-7.5,56.1*,-49.6,21.1,15.1,
Cc1[nH]c2ccccc2c1C(=O)NS(=O)(=O)Nc1ccc(Cl)cc1,-3.3,13.1,17.6,19.4,.,.,
O=C(Nc1nc(-c2cc(Cl)sc2Cl)cs1)c1ccc(Br)s1,9.6,7.4,79.6*,-30.6,.,7.1,
COc1ccc(-c2cc(C(F)(F)F)nc(N3CCN(C)CC3)n2)cc1,7.0,0.9,3.8,10.0,.,.,
Fc1cc(Br)ccc1COc1ccc(-c2nnco2)cc1,-62.2,-45.8,-30.3,-37.4,-1.5,.,
Cc1nn(-c2ccccc2)c(C)c1/C=N/NC(=O)c1cc(-c2ccccc2)n[nH]1,36.5,45.4,59.0*,22.6,32.7,62.7*,FLuc counter=79.3*
Cc1cc(N2CCN(c3cccc(C)c3C)CC2)nc(-c2ccccc2)n1,3.4,-1.3,32.3,1.0,-1.0,.,
Cn1nnnc1Sc1ncnc2scc(-c3ccc(-c4ccccc4)cc3)c12,5.4,0.7,100.5*,6.5,-4.0,22.6,
c1ccc(-[n+]2nc(Nc3cccc4ccccc34)sc2-c2c3ccccc3cc3ccccc23)cc1,50.0,25.7,64.8*,-1.5,116.7*,80.2*,FLuc counter=23.6
COc1cc(OC)c2c(-c3cccc(-c4ccc(F)c(Cl)c4)c3)cc(=O)oc2c1,-6.3,.,71.6*,1.8,.,61.2*,FLuc counter=42.7*
O=C(C[C@H]1C[C@H](C(=O)N2CCOCC2)[C@@]2(CCC3CCCC3)c3[nH]c4ccc(Cl)cc4c3CCN2C1=O)NCC12CC3CC(CC(C3)C1)C2,4.7,.,84.0*,-1.0,.,69.5*,FLuc counter=20.9
Cc1cc(NC(=O)C(C)Sc2nc(-c3cccs3)nc3ccccc23)no1 (centres undefined),6.1,42.1,84.3*,-6.0,.,52.5*,FLuc counter=68.1*
